The source of these data is the OligoGym collection.
Also: reference of the scale not given here.

For one experiment, the target named is SLC25A25. Kind of experiment: pooled miR-30 sensor sort-seq; sequence = guide strand. The settings on record: shRNA.
Consider TATCTTGACTCCCAAGTCCCGC, for which the sensor-assay potency score (higher = more potent) was -1.03. In turn, TTCCAGTCGATGGTCATCGTGC yielded a sensor-assay potency score (higher = more potent) of -0.398. Sequence AAATTCTTCAAAGTCTAGCTGC gave a sensor-assay potency score (higher = more potent) of 0.318. In turn, TTCTTTTTGTCCAAACTCTTAA showed a sensor-assay potency score (higher = more potent) of -1.04.

As for TAGTCTCTCCACTCGTTCCAGT, the sensor-assay potency score (higher = more potent) is -0.705. Still for that read-out and setting: the figure for TAGACTGCAAGGTCGATGCCGG is -0.614; for TGCATGAGCACCTTGAGCCTGT it is -0.00686. The sequence TTCTCGTAGACCACGTAGCTGA had a sensor-assay potency score (higher = more potent) of -0.478.

In turn, TTAAATGACAACTTCTAACGTC displayed a sensor-assay potency score (higher = more potent) of 0.538.

The sequence TTGAGCGTCTCGTAGACTGCAA showed a sensor-assay potency score (higher = more potent) of 0.033.

The next experiment has as its target SLC25A30. Described as above. The following applies: shRNA.
The sequence TTCAATGAATAGTCGCTTCAAG had a sensor-assay potency score (higher = more potent) of -0.455. Same read-out and setting: the figure for TGTCTGTAACAAGCAATCCAGG is -1.42; for TAAATGTTCATGAAGTTGCCTA it is -0.274; for TGTAGCCAGAACATCTGCCATC it is -1.32.

The sequence TTATCGGTAGAGTTTCATCTTC yielded a sensor-assay potency score (higher = more potent) of -0.374. Take TATCGGTAGAGTTTCATCTTCT: the sensor-assay potency score (higher = more potent) came to 0.16. In the case of TAGAGTTTCATCTTCTGGGCGT, the sensor-assay potency score (higher = more potent) stood at 0.316.

Sequence TATCATTCCTCCTTGAATGGTG registered a sensor-assay potency score (higher = more potent) of -0.0231.

On to TTGCTTTGCGCTTGCATCCGAA, for which the sensor-assay potency score (higher = more potent) was -1.2. TTATAGAGAGCAAAAAACCCTT came in with a sensor-assay potency score (higher = more potent) of -0.63.

As to TAAGTGCCTATCTTGATGGTGC, the sensor-assay potency score (higher = more potent) was determined as 0.212.

Another experiment addresses SLC25A38. The experiment is described as above. The following applies: shRNA.
In turn, TTTGATAACATCCGCAGGTTGA yielded a sensor-assay potency score (higher = more potent) of -0.428. On the same count and under the same terms, for TGAGTTTTGATAACATCCGCAG the value was -0.615; for TATGAGTTTTGATAACATCCGC, -0.0581; for TAGGACTTCATCTTACTGCAGA, -0.516. Regarding TTGAAAATAAGTGTCACTGCTT, the sensor-assay potency score (higher = more potent) is 0.827. The same measure, in the same setting: the figure for TTGATGACTCCTCTTTTGGAGA is -1.04; for TATGAATTGATGACTCCTCTTT it is 0.416; for TATATTTTTGGTCTGGTTGTAA it is 0.16.

Consider ATAGGTGACATACAGACCCCTG, for which the sensor-assay potency score (higher = more potent) was -0.876. On the same count and under the same terms, the figure for TAACATAAGCGTTTCCACCGTG is 0.26. On to ATGAGTTTTGATAACATCCGCA, for which the sensor-assay potency score (higher = more potent) amounted to 0.0272. Sequence AAGAGTACAGCCAACATCCCAA gave a sensor-assay potency score (higher = more potent) of -0.0219.

A further experiment deals with SLC25A3. The description is as above. The settings on record: shRNA.
TTGTACAGTGCTTCAACAGTAC displayed a sensor-assay potency score (higher = more potent) of 0.043.

Turning to TTGAGGACCAGAGAAGCACTGC, the sensor-assay potency score (higher = more potent) turned out to be 0.0253. With TTGCACAAAAGACTCCAGCTAT, the sensor-assay potency score (higher = more potent) turned out to be 0.0495.

As to TTAAGTGTAACTGAGAATCCGT, the sensor-assay potency score (higher = more potent) was 0.392. For the sequence TACAAATGTTACAACCAGCTGC, the sensor-assay potency score (higher = more potent) is 0.505. On the same count and under the same terms, for TTCACAACTGTACTCTTCCACG the value was -0.783; for TTTAAATCCAAGTCTCTTGAGG, -0.533.
